# Shown is part of a subset that was picked to be rich in hits.
# TbREL1 primary: TbREL1 inhibition, primary screen; P86926; TbREL1 RNA ligation, FRET fluorescence; inhibition, % at 9.66 µM; hit rate 0.49% among 89,000;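 active = inhibition above the mean inhibition across all screened compounds plus 3 SD, cut at about 11% in these data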;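 note: 0% = plate median of test wells and 100% = NSC42067 control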
# Target sequence (P86926 whole entry, looked up): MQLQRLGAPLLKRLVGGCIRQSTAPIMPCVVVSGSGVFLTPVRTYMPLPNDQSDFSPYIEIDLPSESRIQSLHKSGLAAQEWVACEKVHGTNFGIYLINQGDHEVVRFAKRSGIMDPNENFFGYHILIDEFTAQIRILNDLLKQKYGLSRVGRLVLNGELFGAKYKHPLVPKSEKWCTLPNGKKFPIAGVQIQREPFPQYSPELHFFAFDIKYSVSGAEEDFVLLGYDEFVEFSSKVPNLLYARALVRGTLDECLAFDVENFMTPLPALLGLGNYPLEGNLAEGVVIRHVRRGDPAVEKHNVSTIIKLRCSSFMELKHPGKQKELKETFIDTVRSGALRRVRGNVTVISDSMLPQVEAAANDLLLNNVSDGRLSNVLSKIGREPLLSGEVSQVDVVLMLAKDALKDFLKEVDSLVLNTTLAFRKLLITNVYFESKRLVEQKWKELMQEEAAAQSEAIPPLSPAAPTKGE
# TbREL1 confirm: TbREL1 inhibition, confirmation | shares compounds with TbREL1 primary | TbREL1 RNA ligation, FRET fluorescence | inhibition, % at 9.66 µM | hit rate 37% among 390 | AID 1117282;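 active = mean inhibition across replicates above a set limit taken from the earlier primary screen, cut at about 11% in these data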;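 note: 0% = REL1 with substrate and DMSO and 100% = REL1 plus control inhibitor NSC42067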
# The depositor's hits bear a star.
SMILES,TbREL1 primary,others
O=C(CNC(=O)c1ccccc1)NCc1nc2ccccc2[nH]1,-0.4,
O=C(c1ccccc1)N(C(=O)c1ccccc1)c1ncnc2c1C(c1ccccc1)c1c(ccc3ccccc13)O2 (configuration not stated),3.6,
CC1(C(=O)Nc2ccc3c(c2)OCO3)CC1(Cl)Cl (configuration not stated),3.0,
COC(=O)c1cccc(-c2ccc(/C=N/N3C(=O)C4C5C=CC(C6CC56)C4C3=O)o2)c1 (configuration not stated),-2.1,
COc1cccc(C2NC(=S)N(Cc3ccc(F)cc3)C(C)=C2C(C)=O)c1 (configuration not stated),-7.4,
COc1cccc(CN(C)C(=O)[C@H]2O[C@@H](n3cnc4c(=O)[nH]c(N)nc43)[C@H](O)[C@@H]2O)c1,14.1*,TbREL1 confirm=19.3*
CC(C)(C)c1csc(NC(=O)Cn2c(=O)oc3ccccc32)n1,5.6,
CC1(C)OC(=O)C=C(CC2NS(=O)(=O)OC3CCCCC23)O1 (configuration not stated),1.6,
CC1CC(C)CN(C(=O)C(Cc2ccccc2)n2cccc2)C1 (configuration not stated),-5.8,
COc1cc(O)c2c(=O)c3c(O[C@H]4O[C@@H](CO)[C@H](O)[C@@H](O)[C@@H]4O)ccc(O)c3oc2c1,-2.7,
COc1ccccc1Oc1ccc(Oc2ccccc2OC)cc1,-1.9,
CC(=O)c1c(C)[nH]c(C(=O)COC(=O)COc2ccccc2F)c1C,1.8,
C/C(=N\Nc1cc(N2CCOCC2)nc(C)n1)c1cccc([N+](=O)[O-])c1,11.6*,TbREL1 confirm=2.3
COC(=O)C1=C(C)N(Cc2cccc(C(F)(F)F)c2)C(=NCc2cc(OC)c(OC)c(OC)c2)NC1c1ccccc1C(F)(F)F (configuration not stated),14.4*,TbREL1 confirm=18.6*
C=CCN=C1NC(c2ccccc2C(F)(F)F)C(C(=O)OC)=C(C)N1Cc1cccc(C(F)(F)F)c1 (configuration not stated),15.1*,TbREL1 confirm=18.1*
c1ccc(-c2csc(=Nc3cccnc3)n2CC2CCCO2)cc1 (configuration not stated),0.3,
C#CCOCCOCCOCCNc1nc(N2CCN(C(=O)[C@H](CCCCN)n3cc([C@@H](N)CC(C)C)nn3)CC2)nc(N2CCN(C(=O)[C@H](Cc3cc4ccccc4[nH]3)n3cc([C@@H](N)CC(C)C)nn3)CC2)n1,20.1*,TbREL1 confirm=12.9*
CCOc1ccccc1C(=O)NCC(=O)NCCc1ccc(S(N)(=O)=O)cc1,-0.8,
O=C(O)c1cccc(S(=O)(=O)N(Cc2ccccc2)c2ccc(Cl)cc2)c1,-1.3,
Cc1c(Cl)cccc1NC(=O)Nn1cnnc1,0.2,
Cn1cccc1/C=C1\SC(=S)N(NC(=O)c2ccccc2)C1=O,4.1,
CC(C)(C)OC(=O)N1CCC(CNC(=O)c2ccccc2)CC1,-2.2,
COc1ccc(C(c2nnnn2Cc2cccs2)N2CCC(C(N)=O)CC2)c(OC)c1 (configuration not stated),3.3,
O=C(CCN1C(=O)S/C(=C/c2ccccc2)C1=O)Nc1ccc(O)c(C(=O)O)c1,13.6*,TbREL1 confirm=15.3*
COc1ccccc1NS(=O)(=O)c1cccc2nsnc12,3.4,
SMILES,TbREL1 primary,others
COc1cccc(NC(=O)Nc2ccc3c(c2)nnn3C)c1,0.3,
CC(=O)Nc1ccc(NC(=O)c2c([N+](=O)[O-])c(C(C)(C)C)nn2C)cc1,4.0,
O=[N+]([O-])c1ccc(COc2cccc(CNc3ccc(Br)cc3)c2)cc1,5.6,
Nn1c(C2CCCCC2)nc2ccccc2c1=O,1.6,
O=[N+]([O-])c1cc(-c2csc(NCCc3nc4cc(C(F)(F)F)ccc4n3CCCO)n2)ccc1Cl,19.1*,TbREL1 confirm=4.6
CCOC(=O)c1c(C)n(C)c2cc([N+](=O)[O-])c(O)c([N+](=O)[O-])c12,11.2*,TbREL1 confirm=3.0
O=S(=O)(c1cccs1)N1CCN(c2ccccc2)CC1,16.2*,TbREL1 confirm=2.6
COc1ccc(CNC(=O)CN(Cc2ccco2)C(=O)CNS(=O)(=O)c2ccccc2)cc1,-0.2,
COc1ccc(C[C@H]2CN3C(=NC[C@H]3Cc3ccccc3)N2CCNC(=O)CCC2CCCCC2)cc1,11.5*,TbREL1 confirm=18.7*
CCOc1ccc(NC(=O)c2cnsn2)cc1,2.0,
CC[C@@H](C)[C@@H]1CN([C@@H](C)CN2CCC[C@H]2CN2C(N)=NC[C@@H]2Cc2ccccc2)C(=N)N1CCCC1CCCC1,2.6,
c1ccc(CNc2nc(NCCc3ccncc3)c3sccc3n2)cc1,-0.1,
COC(=O)[C@@H](Cc1ccccc1)NC(=O)[C@H]1O[C@@H](n2cnc3c(=O)[nH]c(N)nc32)[C@H](O)[C@@H]1O,-4.6,
CCc1ccc(OCC(=O)NNC(=O)c2nn(CC)c(=O)c3ccccc23)cc1,2.0,
COC(=O)C1=C(C)N(Cc2cccc(C(F)(F)F)c2)C(=NCc2ccccc2C(F)(F)F)NC1c1ccccc1C(F)(F)F (configuration not stated),15.7*,TbREL1 confirm=24.1*
Cc1cccc(OCC(O)Cn2c(=N)n(CCN3CCCCC3)c3ccccc32)c1 (configuration not stated),11.9*,TbREL1 confirm=7.5
CCOC(=O)C1CCN(C(=O)CN(c2cc(Cl)ccc2OC)S(=O)(=O)c2ccccc2)CC1,0.5,
O=C(O)C1CC(O)CN1S(=O)(=O)c1cccs1 (configuration not stated),-2.3,
CS(=O)(=O)N1CCCC(C(=O)N2CCN(c3cccc(Cl)c3)CC2)C1 (configuration not stated),-0.2,
CC(=O)Nc1sc2c(c1-c1cc3ccccc3o1)CCNC2,4.6,
C=CCN=C1NC(c2ccc(F)cc2)C(C(=O)OC)=C(C)N1Cc1ccccc1C(F)(F)F (configuration not stated),13.5*,TbREL1 confirm=13.9*
CC(C)NC(=O)NS(=O)(=O)c1cnccc1N1CCCCC1,-0.4,
O=C(NCc1cccs1)C1CCN(c2nccs2)CC1,-2.2,
CCCCCCOC(=O)CCn1[nH]c(=O)c2ccccc2c1=O,1.6,
CCOC(=O)CCCNC(=O)OC1CC2CC1[C@H]1CCCCN1[C@H]2Cc1ccccc1 (some centres not stated),-5.5,
SMILES,TbREL1 primary,others
CC(C)Sc1nc2c(c(=O)[nH]1)C(c1cccs1)C1=C(CC(C)(C)CC1=O)N2 (configuration not stated),0.4,
O=C(Nc1ccc(N2CCOCC2)c(S(=O)(=O)Nc2ccc(Cl)cc2)c1)c1ccc(=O)[nH]n1,8.8,
COC(=O)[C@]12C[C@H](CC(=O)NCCC(C)C)C(=O)N(Cc3cccc4ccccc34)C1=C[C@H](C1CCCC1)O[C@@H]2C,0.1,
CC(C)N(C(=O)[C@H]1C[C@H](CC(=O)NCc2ccco2)C(=O)N2CCc3c([nH]c4cc(CCC(=O)N(C)C)ccc34)[C@]12C)C(C)C,-3.5,
Cc1cc(Br)ccc1NC(=O)CN(C)C(=O)C1CCN(c2ncnc3sc(C)c(C)c23)CC1,4.9,
Cc1ccc(C(=O)CCC2CCCCC2=O)cc1 (configuration not stated),-0.3,
O=c1c2c3c(sc2nc2n1CCCCC2)CCC3,4.0,
Cc1nnc(SC(C)C(=O)NC2CCCCC2C)n1N (configuration not stated),0.5,
S=C(Nc1cccc(Cl)c1)N(CCCN1CCCC1)Cc1cccn1Cc1ccc(Cl)cc1,11.4*,TbREL1 confirm=1.1
CCC(=O)c1c[nH]c(C(=O)NCc2ccco2)c1,-0.5,
O=C(CSc1nnc(-c2ccc(Cl)cc2)n1Cc1ccco1)Nc1cccc2ccccc12,7.4,
CCCn1c(N)c(C(=O)CSc2nc(C)cs2)c(=O)n(C)c1=O,-0.8,
CCCC(NCC(O)COc1ccc(-c2ccccc2)cc1)c1ccccc1 (configuration not stated),0.7,
CC1CCCCN1C(=O)COC(=O)CNC(=O)c1sc2ccccc2c1Cl (configuration not stated),-0.6,
COC(=O)CN(c1cc(Cl)ccc1OC)S(=O)(=O)c1ccc(C)cc1,3.5,
COc1ccc(CCNC(=O)CN2C(=O)NC3(CCCCC3)C2=O)cc1,-1.0,

# Source: PubChem (The Scripps Research Institute Molecular Screening Center)
